Results reported in ChEMBL document CHEMBL3433997, “St. Jude Leishmania screening dataset” (2016).

Legend:
Type in all cases: functional
[1] = target: Solute carrier family 2, facilitated glucose transporter member 1 (Homo sapiens) (UniProt P11166); assay: ST_JUDE_LEISH: Cytotoxicity at 2uM final concentration against transgenic Leishmania Mexicana promastigotes LmGLUT1 that are glucose transport deficient and complemented with the human glucose transporter GLUT1. Activity is measured by DNA content using SYBR green in vitro
Solute carrier family 2, facilitated glucose transporter member 1 (Homo sapiens), sequence (P11166 whole entry): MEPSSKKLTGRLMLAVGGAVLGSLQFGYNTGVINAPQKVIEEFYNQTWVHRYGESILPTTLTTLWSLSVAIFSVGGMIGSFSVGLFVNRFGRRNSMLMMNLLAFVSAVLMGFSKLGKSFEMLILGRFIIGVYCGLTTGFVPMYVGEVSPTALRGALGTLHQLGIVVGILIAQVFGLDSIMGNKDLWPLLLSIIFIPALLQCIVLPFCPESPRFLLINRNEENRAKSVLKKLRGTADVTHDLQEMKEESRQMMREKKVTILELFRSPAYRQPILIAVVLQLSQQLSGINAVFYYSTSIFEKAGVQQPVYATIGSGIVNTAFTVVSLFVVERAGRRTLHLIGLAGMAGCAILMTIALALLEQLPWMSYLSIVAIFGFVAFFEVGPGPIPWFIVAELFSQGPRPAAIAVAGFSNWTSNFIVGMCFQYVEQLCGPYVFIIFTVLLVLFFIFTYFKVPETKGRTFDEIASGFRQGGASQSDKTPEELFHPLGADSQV

[2] = target: Hexose transporter 1 (Plasmodium falciparum) (UniProt O97467); assay: ST_JUDE_LEISH: Cytotoxicity at 2uM final concentration against transgenic Leishmania Mexicana promastigotes LmPfHT that are glucose transport deficient and complemented with the Plasmodium falciparum hexose transporter. Activity is measured by DNA content using SYBR green in vitro
[3] = target: Glucose transporter (Leishmania mexicana) (UniProt O61059); assay: ST_JUDE_LEISH: Cytotoxicity at 2uM final concentration against transgenic Leishmania Mexicana promastigotes LmGT2 that are glucose transport deficient and complemented with the L. Mexicana glucose transporter 2. Activity is measured by DNA content using SYBR green in vitro

SMILES	inhibition [1] [%]	inhibition [2] [%]	inhibition [3] [%]
Cc1cc(N[C@@H](CC(C)C)C(=O)NCCOc2ccccc2)nc(NCC2CCCCC2)n1	3.08	9.67	6.41
O=C(Nc1ccccc1)N(Cc1ccc(-c2ccc(CNCc3ccc4c(c3)OCO4)cc2)cc1)C1CCN(Cc2ccccc2)CC1	0.62	-0.02	-6.42
COc1cccc(NC(=O)NCCNc2ccnc(Nc3ccc(F)cc3)n2)c1	4.09	5.04	0.9
Clc1cc2c(Nc3ccc(Oc4ccccc4)cc3)ccnc2cc1-c1ccc(CNCCN2CCOCC2)o1	-1.44	-0.57	-0.03
COc1ccc2nccc([C@@H](O)CN3CCC(NCc4cc5ccccc5[nH]4)CC3)c2n1	46	59.2	62.5
Cc1ccc(N2CCN(C(=O)c3cccc(-c4cncc5nc(-c6ccco6)n(C)c45)c3)CC2)nc1	6.13	5.42	5.39
CCC[C@@H]([C@@H](CC(C)C)C(=O)N[C@@H](CCCCNC(=O)OCc1ccccc1)C(=O)Nc1ncccn1)N(O)C=O	19.1	21.5	17.1
CC(C)(C)c1ccc(S(=O)(=O)Nc2ccccc2Cn2nc(N3CCNCC3)ccc2=O)cc1	8.03	7.83	8.79
CN(C)CCNCc1ccc(-c2ccc(-c3nc4cc(F)ccc4[nH]3)cc2)cc1	9.57	7.88	5.4
CN(C)C(CNC(=O)c1cc(-c2ccncc2)c(-c2ccc(NC(=O)Nc3cccc(Cl)c3)cc2)o1)c1ccccc1 (configuration not stated)	1.5	2.82	0.81
NC1=NC(CCc2ccccc2)N(c2ccc(Cl)cc2)C(N)=N1 (configuration not stated)	7.41	1.15	1.06
Cc1cccc2nc(-c3cccc(-c4ccc(NC(=O)NCc5cccc(F)c5)cc4)c3)[nH]c12	-1.1	1.21	0.25
CC(C)(C)N1CCC(N(Cc2ccc(-c3ccc(C(F)(F)F)cc3)cc2)C(=O)Cn2c(CCc3cccc(F)c3F)cc(=O)c3cccnc32)CC1	-0.12	-1.34	-1.6
CC(C)COc1ccc(Cl)cc1Cc1ccc(-c2nc3cc(F)c(F)cc3[nH]2)o1	3.02	1.87	1.02
CCN(CC)CCN(Cc1ccc(-c2ccc(C(F)(F)F)cc2)cc1)C(=O)Cn1c(CCc2ccc(F)cc2)nc(=O)c2ccccc21	2.98	2.96	3.33
COc1ccc2nccc(N(C)CC3(O)CCC(NCc4ccc5c(n4)NC(=O)CS5)CC3)c2n1 (configuration not stated)	3.69	3.78	1.23
Cc1cccc2nc(-c3ccc(-c4ccc(CN5CCC(C(N)=O)CC5)cc4)cc3)[nH]c12	6.51	5.37	5.21
CC1CCC(NC(=O)c2nn(-c3ccc(Cl)cc3)c(=O)c3ccccc23)CC1 (configuration not stated)	1.52	1.39	-0.26
Cc1nc(C(=O)N2CCCC[C@H]2CNC(=O)c2ccc(-c3ccc(N4CCCC4=O)cc3C)cc2)c(-c2ccc(F)cc2)s1	-1.91	-0.31	4.58
Nc1c2c(nc3ccc(NC(=O)CCCc4ccccc4)cc13)CCCC2	1.07	1.78	0.12
S=C(NCCCCCN1CCC(c2c[nH]c3ccccc23)CC1)Nc1cccc(I)c1	0.7	1.62	-1.76
COc1cc(NC(=O)c2ccc3c(=O)n(Cc4ccccc4)c(=S)[nH]c3c2)cc(OC)c1OC	5.79	7.58	7.73
Cc1cnc2ccc(NS(=O)(=O)c3sc4ccc(Cl)cc4c3C)cc2c1N1CCNCC1	3.23	4.04	-0.02

SMILES	inhibition [1] [%]	inhibition [2] [%]	inhibition [3] [%]
Cc1cc(C(=O)N(Cc2ccc(-c3ccc(CNCCc4ccc(S(C)(=O)=O)cc4)cn3)cc2)C(C)CN(C)C)ccc1[N+](=O)[O-] (configuration not stated)	7.26	5.46	6.55
Cc1cccc2nc(-c3cccc(-c4cccc(CNCC5CCCO5)c4)c3)[nH]c12 (configuration not stated)	1.16	0.17	1.17
COc1ccc2nccc([C@@H](O)CN3CCC(NS(=O)(=O)c4cc(Br)c(Br)s4)CC3)c2c1	3.72	2.36	1.8
CCC(C(C)C)n1ccc2c3c(N)nc(N)nc3ccc21 (configuration not stated)	81.6	84.6	66.6
Cc1ccc(C(=O)Nc2cccc(CN3CCCN(Cc4ccc(O)cc4)CC3)c2)cc1	1.89	0.24	-7.6
Clc1ncnc2scc(-c3ccc(Br)cc3)c12	7.74	6.35	3.52
O=C(Cc1cccc(Cl)c1)N1CCc2cc3nccc(N4CCN5CCC[C@H]5C4)c3cc21	3.68	2.69	4.38
C[C@@H](CC1CCCCC1)NCc1cccc(NS(=O)(=O)c2ccc(O)c(-c3ccno3)c2)c1	10.7	8.37	14.5
NC(=O)NC(=O)C=Cc1ccco1	0.54	1.9	1.91
COc1ccc(C=NNc2ccnc3cc(F)c(C)cc23)c2ccccc12	8.78	8.43	4.95
O=C(Nc1cccc(CN2CCCN(Cc3ccc4c(c3)OCO4)CC2)c1)c1ccc(-c2ccccc2)cc1	4.21	3.52	0.89
C=CCc1c(C(=O)NCC23CC4CC(CC(C4)C2)C3)nc2ccccc2c1O	-2.74	0.27	3.24
COCCn1c(Sc2ccc(C#N)c([N+](=O)[O-])c2)nnc1-c1ccc(N(C)C)cc1	13	13.5	11.7
Oc1c(Cl)cc(Nc2nccc(Nc3ccc(Oc4ccccc4)cc3)n2)cc1Cl	4.19	4.44	1.16
FC(F)(F)c1ccc2c(NCCCNc3ccnc4cc(C(F)(F)F)ccc34)ccnc2c1	-2.25	3.22	-4.41
O=C(NC1CCN(c2ncc(C(F)(F)F)cc2Cl)CC1)c1cccs1	-1.13	-1.85	-3.08
CCN(CC)CCN(CCN(CC)CC)c1ccc2c(c1)Sc1c(Cl)ccc(Cl)c1S2	1.42	6.29	3.91
C=CCC(CC=C)N1C(=O)C(c2ccccc2)(c2ccccc2)N=C1N	0.75	-0.83	0.62
CC(C)CCCC(C)NC[C@@H](O)[C@H](Cc1ccccc1)NC(=O)c1cc(N2CCCC2=O)cc(N(c2ccccc2)S(C)(=O)=O)c1 (some centres not stated)	1.85	2.61	1.65
Cc1cccc2nc(-c3ccc(-c4cccc(NC(=O)Nc5cccc(C#N)c5)c4)cc3)[nH]c12	0.79	-0.19	-1.23
Cc1nc(C)c(-c2ccc(Oc3cc(Cl)cc(Cl)c3)cc2)c(O)c1Br	1.01	2.38	-1.58
Cc1nccn1Cc1cc(C(C)(C)C)c(O)c(C(C)(C)C)c1	3.44	2.22	3.5
Cc1ccc(NS(=O)(=O)c2cccs2)cc1-c1cccc(C(=O)Nc2ccc(F)cc2)c1	2	3.65	1.16

SMILES	inhibition [1] [%]	inhibition [2] [%]	inhibition [3] [%]
CCOc1cc(C)ccc1C1CCN(CCCCNC(=O)c2ccc(NC(=O)c3cc(Cl)cc(Cl)c3)cc2)CC1	2.78	0.36	1.02
COc1c(C2CCN(CCCCNC(=O)c3cc(-c4ccc(Cl)cc4)sc3C)CC2)ccc2c1CCCC2	0.21	2.22	-2.53
COc1ccc2nccc(N3CCC(NCCNS(=O)(=O)c4ccc5c(c4)NC(=O)CS5)C3)c2n1 (configuration not stated)	-1.11	-1.18	-2.22
Cc1cccc(Nc2nccc(Nc3cccc(C(=O)NCCN4CCOCC4)c3)n2)c1	2.19	1.2	1.44
O=[N+]([O-])c1cccc(CNC2CCN(Cc3ccc4ccccc4c3)CC2)c1	19	12.4	10.9
Cc1ccccc1C1CCN(C2CCC(NC(=O)/C=C/c3ccccc3C(F)(F)F)CC2)CC1 (configuration not stated)	3.47	-0.14	4.39
COc1cc2nc(N3CCC(CNC(=O)c4ccc(-c5ccc(C(=O)N(C)C)cc5)c(OCCO)c4)CC3)nc(N)c2cc1OC	2.82	3.22	2.26
Cc1cccc2nc(-c3cccc(-c4ccc(C(=O)NCc5ccccc5S(C)(=O)=O)cc4)c3)[nH]c12	4.92	3.13	2.53
CCOc1ccc2c(c1)N(C(=O)C=Cc1ccccc1)C(C)(C)c1ssc(=S)c1-2	0.5	0.43	0.85
O=[N+]([O-])c1ccc2c(-c3ccccc3)c(-c3ccccc3)n(O)c2c1	2.37	3.54	0.3
O=C(Cc1cccc(Cl)c1)Nc1cccc(-c2c[nH]c3nc(Nc4cccc(O)c4)ncc23)c1	0.33	0.22	-0.68
Cc1noc(C)c1-c1ccc2c(Nc3nccc4ccccc34)c(C(N)=O)cnc2c1	103	89.7	102
CC(C)(C)c1cc([N+](=O)[O-])cc(C(=O)Nc2ccccc2C(F)(F)F)c1O	0.47	-0.82	-1.86
COc1ccc(CC2(CO)CCN(Cc3ccc(O)c(Cl)c3)CC2)cc1	9.35	7.92	5.84
Cc1ccc(C(=O)Nc2cccc([N+](=O)[O-])c2)cc1S(=O)(=O)N1CC(C)CC(C)C1 (configuration not stated)	6.34	5.86	0.08
O=C(Nc1ccc(OC(F)(F)F)cc1)NC1CCN(c2ccnc3ccccc23)CC1	6.11	5.45	-1.28
COc1cccc(-c2cc3c(NCc4ccncc4)nccc3s2)c1	3.12	3.46	0.82
Fc1ccc2[nH]c(-c3cccc(-c4ccc(CN5CCCCC5)cc4)c3)nc2c1	4.18	3.6	2.43
COc1ccc(NC(=O)/C=C/c2cc(Br)ccc2F)cc1OCCN(C(C)C)C(C)C	0.52	0.38	0.14
Cc1ccc(F)c(NC(=O)c2c(-c3c(F)cccc3Cl)noc2C)c1	-0.89	2.09	1.42
Nc1ccnc(N2CCC(CCOc3cc(C(F)(F)F)nc4c(C(F)(F)F)cccc34)CC2)c1	25.6	43.4	10.2
CCOC(=O)c1ccc(NC(=O)N[C@@H](Cc2ccccc2)C(=O)NC2CCN(Cc3ccc(OCCCN(C)C)cc3)C2)cc1 (some centres not stated)	-0.91	0.74	0.98
COc1ccc(NC(=O)/C=C/c2ccc(-c3ccc(-c4noc(C)n4)cc3)cc2)cc1OCCN(C)C	-0.19	2.25	0.27
